# PubChem BioAssay (NCI)
# About 83,000 compounds went through this panel and 20% of them were active in at least one assay; those are over-represented in the sample as a whole.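 Cells were grown in 96-well plates and exposed to the test compound at a single concentration for 48 hours; results are reported as percent growth, with values below 10 considered active.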 Unmarked numbers belong to inactive results. The source made the active and inactive calls.
# Tests used:
# Experiment in all cases: NCI-60 one-dose screen, 48 h (100 = growth as untreated, 0 = no growth, -100 = all killed)
# Conditions in all cases: 10 µM unless noted
# SK-MEL-2 melanoma = system: SK-MEL-2 melanoma
# EKVX NSCLC = system: EKVX NSCLC
# UO-31 renal = system: UO-31 renal
# TK-10 renal = system: TK-10 renal
# ACHN renal = system: ACHN renal
# CAKI-1 renal = system: CAKI-1 renal
# A498 renal = system: A498 renal
# CCRF-CEM leukemia = system: CCRF-CEM leukemia
# MOLT-4 leukemia = system: MOLT-4 leukemia
# SR leukemia = system: SR leukemia
# RPMI-8226 leukemia = system: RPMI-8226 leukemia
# OVCAR-8 ovarian = system: OVCAR-8 ovarian
# OVCAR-5 ovarian = system: OVCAR-5 ovarian
# OVCAR-4 ovarian = system: OVCAR-4 ovarian
# SK-OV-3 ovarian = system: SK-OV-3 ovarian
# IGROV1 ovarian = system: IGROV1 ovarian
# OVCAR-3 ovarian = system: OVCAR-3 ovarian
# HS 578T breast = system: HS 578T breast
# NCI/ADR-RES ovarian = system: NCI/ADR-RES ovarian
Compound,growth (SK-MEL-2 melanoma),growth (EKVX NSCLC),growth (UO-31 renal),growth (TK-10 renal),growth (ACHN renal),growth (CAKI-1 renal),growth (A498 renal),growth (CCRF-CEM leukemia),growth (MOLT-4 leukemia),growth (SR leukemia),growth (RPMI-8226 leukemia),growth (OVCAR-8 ovarian),growth (OVCAR-5 ovarian),growth (OVCAR-4 ovarian) [%],growth (SK-OV-3 ovarian),growth (IGROV1 ovarian),growth (OVCAR-3 ovarian),growth (HS 578T breast),growth (NCI/ADR-RES ovarian)
Clc1cccc(-c2ccc(OCCCN3CCN(c4ccncc4)CC3)cc2)c1,74%,11.6%,30.4%,41.9%,49.4%,5.23% (active),65.5%,-28.7% (active),-47.4% (active),-38.5% (active),-39.1% (active),37.9%,69.7%,38.2,30.1%,49.6%,0.45% (active),-2.27% (active),5.66% (active)
CC(=O)OC[C@@]1(C)C2CC[C@]3(C)C(CC=C4C5CC(C)(C)CC[C@]5(C(=O)Nc5ccc(F)cc5)CC[C@]43C)[C@@]2(C)C[C@@H](OC(C)=O)[C@@H]1OC(C)=O (some centres not stated),32.6%,28.1%,38.6%,56.5%,38.6%,44.9%,63.1%,29.8%,35%,27.8%,13.5%,36.4%,78.7%,30.3,45.1%,51.9%,42%,85.3%,40.6%
CCCCCCCCc1ccc(C(=O)Nc2ccc(C)cc2C(=O)O)cc1C,97.5%,88.4%,78.6%,102%,84.4%,78.2%,98.8%,–,90.8%,88.2%,82.7%,93.2%,115%,102,100%,98.2%,108%,93.1%,96.3%
CN(C)c1ccnc(CNCCSC2(c3ccccc3)c3ccccc3C=Cc3ccccc32)c1,-46.6% (active),-24.3% (active),13.5%,0.124% (active),12.8%,3.63% (active),-38.8% (active),-2.57% (active),7.41% (active),-52.6% (active),-48% (active),-45.1% (active),1.39% (active),16.8,6.47% (active),11.1%,-58.6% (active),-34% (active),-61.6% (active)
COc1ccc(N2N=C(c3ccc4c(c3)OCO4)CC2c2cccc(NC(=O)CCNS(=O)(=O)c3ccc(Cl)cc3)c2)cc1 (configuration not stated),44.5%,13.1%,35.3%,51.9%,24.9%,30.4%,-4.53% (active),18.7%,10.3%,3.71% (active),23.2%,49.1%,68.4%,51.6,46.1%,61.1%,61.8%,13.4%,71.3%
CC(C)CSc1nc(NCCc2c[nH]c3ccccc23)c(C#N)c(-c2ccccc2)n1,75.6%,39.7%,72.2%,110%,69.3%,50.8%,67.9%,30.2%,30.7%,-10.2% (active),35.8%,76.9%,85.6%,77.2,86.7%,104%,93.5%,48.2%,53.5%
CCCCCCCCOc1cccc(S(=O)(=O)Nc2ccc(C)cc2C(=O)O)c1,89.7%,92.8%,85.9%,102%,98.1%,85.8%,107%,72.5%,90.5%,90%,64.5%,95.6%,114%,90.1,108%,99.7%,102%,106%,97.6%
Cc1ccc(C(=O)CSc2nc3ccc(C)cc3c(=O)n2-c2ccc(F)cc2)cc1,116%,62.8%,43.8%,56.3%,19.3%,53%,19.6%,88%,93.2%,99.7%,98.5%,31.3%,84.8%,28.6,54.9%,80.5%,89.5%,-8.71% (active),40.6%
CCC(C)(C)c1ccc(OCCCCN2CCN(c3ccncc3)CC2)cc1,63.2%,28%,40.2%,70.8%,68.9%,43.5%,88.9%,2.23% (active),1.66% (active),-24.2% (active),-31.3% (active),67%,69.2%,56,32.3%,55.5%,51.1%,20.2%,59.7%
Cc1ccc(C(SCCNCc2cc(N(C)C)ccn2)(c2ccccc2)c2ccccc2)cc1,-36.3% (active),-24.8% (active),8.42% (active),-4.26% (active),3.79% (active),-10.4% (active),-43.8% (active),–,8% (active),-45.1% (active),-54.6% (active),-52.5% (active),-19.9% (active),11.4,-10.5% (active),6.28% (active),-46.7% (active),-45.7% (active),-56.8% (active)
Cc1cc(=O)oc2cc(OCCCCOc3ccc(/C=C/C(=O)Nc4ccccc4N)cc3)ccc12,111%,60.3%,23.3%,112%,68.2%,59.8%,84.1%,10.9%,27.8%,56.4%,18.7%,85.2%,84.8%,73.1,92.1%,81.7%,64.9%,118%,74.3%
